A selection: hits, their analogues and other compounds. The true share with any hit is near 3.2%.
pS6 MEF inh – Acumen qHTS Assay for Inhibitors of the mTORC1 Signaling Pathway in MEF (Tsc2-/-, p53-/-) Cells: Sytravon. Potency, µM (titrated, usually from 38.3 µM), usual class: inhibitors. 0.78% of 44,000 active. AID 493208, 2011. Tsc2-/- p53-/- MEF, phospho-rpS6 immunofluorescence/PI, 24 h; also: nearly all actives have a fitted effect of over 50% in size
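Tsc2-/-, p53-/- mouse embryonic fibroblasts (empty-vector line) exposed to compound 24 hrs at 37 C, fixed, immunostained for phospho-rpS6 and counterstained with propidium iodide. Acumen laser scanning gives % positive cells from Alexa 488/PI ratio, thresholded using 7.5 nM rapamycin; PI count gives viability.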
p53null 32C kill – qHTS Screen for Compounds that Selectively Target Cancer Cells with p53 Mutations: Cytotoxicity of p53 Null Cells at the Permissive Temperature | H1299-neo p53 null cells, ATP luminescence, 24 h, 32C | Potency, µM (doses to about 46.1 µM), hits mostly cytotoxic | 0.62% of 55,000 active; also: nearly all actives have a fitted effect of over 55% in size
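Overnight 37C seeding (600 cells/well) of H1299-neo preceded a 24 hr, 32C exposure to compounds up to 46 uM. ATP levels, read by luminescence after 20 min at RT, indicated surviving cells.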
S16 viability – Cell viability qHTS assay in S16 Pmp22-F2sN cells; Potency, µM (top dose mostly 57.5 µM), usual class: cytotoxic; AID 1508642, 2021; 0.48% of 43,000 active; S16 Pmp22-F2sN Schwann cells viability, CellTiter-Glo, 24 h; also: nearly all actives have a fitted effect of over 65% in size
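S16 Schwann cells carrying the Pmp22-F2sN reporter, seeded in 1536-well format, were exposed to library compounds for 24 h at 37C. Viability was read as CellTiter-Glo luminescence after 15 min at room temperature.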
PMP22 txn prim – Cell-based coincidence reporter assay to measure PMP22 gene transcription in S16 Pmp22-F2sN cells - Primary screen | S16 Pmp22-F2sN Schwann cells (luciferase reporters placed in the Pmp22 gene), FLuc/NLuc coincidence luminescence, 24 h | Potency, µM (doses to about 57.5 µM), actives largely listed as inhibitors | 2% of 43,000 active | AID 1508649, 2021; active = clear falling dose curves in both reporters; inconclusive = both reporters move, but less clearly or upward; inactive = either reporter flat; the % is the NLuc reporter signal
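Luminescent read-out of sequential FLuc and NLuc signals from a reporter embedded in the Pmp22 3' UTR of S16 Schwann cells, taken after 24 h compound exposure at 37C; compounds reducing both signals score as inhibitors of expression.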
p53null 39C tox – qHTS Screen for Compounds that Selectively Target Cancer Cells with p53 Mutations: Cytotoxicity of p53 Null Cells at the Nonpermissive Temperature; H1299 p53-null (neo) cells, 39C, ATPlite viability, 24 h; Potency, µM (top dose mostly 46.1 µM), most hits filed as cytotoxic; 0.97% of 55,000 active; also: nearly all actives have a fitted effect of over 50% in size
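Following overnight plating at 37C (600 cells/well), H1299-neo or H1299-p53A138V cells are dosed up to 46 uM. Incubation lasts 24 hr at 39C before ATP detection.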
NLuc saturating – Biochemical NLuc saturation counterscreen for small molecule modulators of PMP22 gene expression - Nano-Glo assay; Potency, µM (highest dose often 57.5 µM), most hits filed as inhibitors; 4% of 690 active; Secreted NLuc enzyme (filtered S16 cell medium), Nano-Glo luminescence; shares compounds with PMP22 txn prim; AID 1508638, 2021
NLuc Km ctr – Biochemical coelenterazine-based NLuc counterscreen for small molecule modulators of PMP22 gene expression - Km assay | shares compounds with PMP22 txn prim | secreted NLuc enzyme, coelenterazine luminescence, Km conditions | Potency, µM (series often up to 57.5 µM), usual class: inhibitors | 5% of 690 active | AID 1508639, 2021
FLuc ctr PMP22 – Biochemical FLuc counterscreen for small molecule modulators of PMP22 gene expression; 690 tested, under 10 active; Potency, µM (doses to about 57.5 µM), actives largely listed as inhibitors; AID 1508640, 2021; purified P. pyralis FLuc, luminescence, 10 min; shares compounds with PMP22 txn prim
Target sequence (P08659 whole entry, looked up): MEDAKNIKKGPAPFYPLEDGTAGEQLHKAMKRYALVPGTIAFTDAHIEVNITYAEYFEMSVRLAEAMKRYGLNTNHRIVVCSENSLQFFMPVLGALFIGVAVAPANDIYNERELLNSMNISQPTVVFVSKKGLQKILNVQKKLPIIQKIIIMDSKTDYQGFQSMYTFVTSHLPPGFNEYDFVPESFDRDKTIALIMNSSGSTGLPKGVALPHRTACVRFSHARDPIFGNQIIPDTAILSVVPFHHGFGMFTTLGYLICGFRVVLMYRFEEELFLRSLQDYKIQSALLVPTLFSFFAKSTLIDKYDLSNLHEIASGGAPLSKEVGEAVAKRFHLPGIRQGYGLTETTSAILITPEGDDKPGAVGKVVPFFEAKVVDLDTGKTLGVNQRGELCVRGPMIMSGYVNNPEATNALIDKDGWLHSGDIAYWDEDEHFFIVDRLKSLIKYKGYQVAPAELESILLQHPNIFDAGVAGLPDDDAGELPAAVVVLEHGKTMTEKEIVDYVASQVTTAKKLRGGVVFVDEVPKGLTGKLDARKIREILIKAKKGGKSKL
S16 viab conf – Cell viability qHTS assay in S16 Pmp22-F2sN cells - Confirmatory screen; 7% of 690 active; Potency, µM (top dose mostly 57.5 µM), actives largely listed as cytotoxic; S16 Schwann cells viability, CellTiter-Glo ATP luminescence, 24 h; shares compounds with PMP22 txn prim
PMP22 txn cnf – Cell-based coincidence reporter assay to measure PMP22 gene transcription in S16 Pmp22-F2sN cells - Confirmatory screen; shares compounds with PMP22 txn prim; S16 Schwann cells Pmp22-F2sN, dual luciferase, 24 h; Potency, µM (highest dose often 57.5 µM), usual class: inhibitors; 22% of 690 active; AID 1508646, 2021; active = clear falling dose curves in both reporters; inconclusive = both reporters move, but less clearly or upward; inactive = either reporter flat; the % is the FLuc reporter signal
Of the large screens only hits and unclear results are named; the others gave an inactive call (follow-up assays come after a bar, where shown). Unless noted, calls follow the shape of the dose curve; as a rule, active = well fitted curve in the direction sought with a large enough effect; inconclusive = small, poorly fitted or top-dose-only effect, or another doubt; inactive = no such curve, though single readings can be large; an effect the other way counts as inactive or inconclusive.

CC(=O)c1cccc(NC(=O)c2cccn(Cc3cccc(C)c3)c2=O)c1	PMP22 txn prim inconclusive
COC(=O)C[C@]1(C(=O)OC)CN(C#N)N(c2ccc(Cl)cc2)C12c1ccccc1-c1ccccc12	p53null 32C kill inconclusive (no result: pS6 MEF inh, S16 viability, PMP22 txn prim)
COc1ccccc1NC(=O)N(Cc1ccc2c(c1)OCO2)C1CCN(Cc2ccccc2)CC1	PMP22 txn prim inconclusive
CCCCOc1ccc(CN2C(=O)C(=O)c3cc(C)ccc32)cc1OC	pS6 MEF inh inconclusive, S16 viability inconclusive, PMP22 txn prim 8.8µM, p53null 39C tox 20µM | NLuc saturating inactive | NLuc Km ctr inactive | FLuc ctr PMP22 inactive | S16 viab conf inactive | PMP22 txn cnf inconclusive
COc1cccc(/C=C2\N=C(c3cncc(Br)c3)OC2=O)c1	none (no result: pS6 MEF inh, S16 viability, PMP22 txn prim, p53null 39C tox)
CCCOc1ccc(C2SCC(=O)Nc3c2c(C)nn3-c2cccc(C)c2)cc1OC (stereo unspecified)	PMP22 txn prim inconclusive, p53null 39C tox 25.1µM
CCOc1ccc(NC(=O)CSc2oc(-c3ccccc3)nc2S(=O)(=O)c2ccc(Cl)cc2)cc1	pS6 MEF inh inconclusive, p53null 32C kill inconclusive, PMP22 txn prim 10µM, p53null 39C tox 10µM | NLuc saturating inconclusive | NLuc Km ctr inconclusive | FLuc ctr PMP22 inactive | S16 viab conf inconclusive | PMP22 txn cnf 19.3µM
O=C(NC1(C(F)(F)F)Oc2ccccc2O1)N1CCC2(CC1)OCCO2	p53null 39C tox inconclusive (no result: pS6 MEF inh, S16 viability, PMP22 txn prim)
Cc1oc(-c2ccc(Cl)cc2)nc1CN1CCC(C(=O)NCCCN2CCN(c3cccc(Cl)c3)CC2)CC1	pS6 MEF inh inconclusive, S16 viability inconclusive, PMP22 txn prim 13.4µM, p53null 39C tox 25.1µM | NLuc saturating inconclusive | NLuc Km ctr inconclusive | FLuc ctr PMP22 inactive | S16 viab conf 17.2µM | PMP22 txn cnf 10.3µM
CN(C)c1ccc(NC(=O)c2sc3nc4c(cc3c2N)N2CCC4CC2)cc1	none
CC(=O)c1cccc(NC(=O)c2cc3c(s2)-c2c(C)cccc2OC3)c1	p53null 32C kill 10µM, S16 viability inconclusive, PMP22 txn prim inconclusive, p53null 39C tox inconclusive
O=C(NCc1ccccc1)N1CCc2c(sc3c2CCCC3)C1c1ccccc1 (stereo unspecified)	S16 viability inconclusive, PMP22 txn prim 7.81µM, p53null 39C tox inconclusive
COc1ccc(-c2cc(=O)c3cc(OCC(=O)OC(C)C)ccc3o2)cc1	p53null 32C kill 3.16µM, p53null 39C tox 5.01µM
CCOc1ccc(CN(CCc2ccc3c(c2)OCO3)Cc2ccc(C)cc2)cc1	none
COC(=O)[C@@H]1[C@@H](C(=O)OC)C2(c3ccccc3-c3ccccc32)N(c2ccc(Cl)cc2)N1C#N	p53null 32C kill 22.4µM, p53null 39C tox inconclusive (no result: pS6 MEF inh, S16 viability, PMP22 txn prim)
CCOc1ccc(NC(=O)c2cc3c(C)nn(-c4ccccc4)c3s2)cc1	pS6 MEF inh 18.5µM, p53null 32C kill inconclusive, PMP22 txn prim inconclusive, p53null 39C tox inconclusive
Cc1cccc(OCC(=O)N2CCN(CCc3ccccn3)CC2)c1	none
CCOc1ccc(CN2C(=O)c3ccccc3Sc3ccc(C(=O)N4CCC5(CC4)OCCO5)cc32)cc1	PMP22 txn prim inconclusive
CCOc1ccc(S(=O)(=O)NCCc2sc3nc(-c4ccc(C)cc4)nn3c2C)cc1	S16 viability 20µM, PMP22 txn prim inconclusive
Cc1ccc(C(=O)Nc2ccccc2)cc1S(=O)(=O)N1CCCC1	p53null 32C kill inconclusive
COc1ccc(OC)c(NC(=O)Cn2cc(C(=O)c3ccccc3)c3ccccc32)c1	PMP22 txn prim inconclusive
COc1ccc(NC(=O)c2ccco2)cc1NC(=O)COc1cccc(C)c1C	PMP22 txn prim inconclusive, p53null 39C tox inconclusive
Cc1ccc(Cl)cc1Nc1nn2c(=O)c3ccc(C(=O)NCc4cccs4)cc3nc2s1	p53null 32C kill inconclusive, S16 viability 25.1µM, PMP22 txn prim 8.43µM | NLuc saturating inactive | NLuc Km ctr inactive | FLuc ctr PMP22 inactive | S16 viab conf 27.3µM | PMP22 txn cnf inconclusive
Cc1c(CCNS(=O)(=O)c2ccccc2)sc2nc(-c3ccc(Cl)cc3)nn12	S16 viability inconclusive, PMP22 txn prim inconclusive, p53null 39C tox inconclusive
Cc1ccc2oc(-c3ccc(Cl)cc3)c(O)c(=O)c2c1	pS6 MEF inh 9.27µM, S16 viability inconclusive, PMP22 txn prim inconclusive, p53null 39C tox inconclusive
CC(C)(C)c1ccc(C(=O)Nc2ccc3nc(SCC(=O)N4CCCC4)sc3c2)cc1	p53null 32C kill 20µM, S16 viability inconclusive, PMP22 txn prim inconclusive, p53null 39C tox inconclusive
Cc1ccc(-n2c(/C=C\c3ccc(F)c(F)c3)nc3ccccc3c2=O)c(C)c1	S16 viability inconclusive, PMP22 txn prim 8.91µM | NLuc saturating inactive | NLuc Km ctr inactive | FLuc ctr PMP22 inactive | S16 viab conf inactive | PMP22 txn cnf inconclusive
COc1ccc(OC)c(C(c2c(O)c3ccccc3oc2=O)c2c(C)n(C)n(-c3ccccc3)c2=O)c1 (stereo unspecified)	none

Source: PubChem BioAssay (National Center for Advancing Translational Sciences (NCATS))
